Reference: PubChem BioAssay (NCATS)
Inconclusive results are not listed. Activity calls are given as the source filed them. The call rests on the fitted dose curve; in most records, active means well fitted curve in the direction sought with a large enough effect; inconclusive means small, poorly fitted or top-dose-only effect, or another doubt; inactive means no such curve, though single readings can be large; an effect the other way counts as inactive or inconclusive.

Test: qHTS for Inhibitors of Ubiquitin-specific Protease USP2a Using CHOP2 as the Reporter: K633 Counterscreen (AID 652168); further: % of control where 0% means no effect
Conditions: No-enzyme DiUb K48 IQF substrate fluorescence interference, kinetic; series mostly up to 57.5 µM; activity change, negative = inhibition: at the top concentration
How it was run: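 Detection-system control: fluorescence of K48-linked DiUb-4IQF substrate (100 nM as added) tracked over time, Ex 525/Em 598, with pinned compounds and no enzyme, in pH 8 Tris buffer containing beta-mercaptoethanol and 0.05% Chaps.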

Row | Compound | activity change, negative = inhibition
1 | Cc1ccc(S(=O)(=O)Nc2cnccc2C(=O)Nc2nc(-c3ccco3)cs2)cc1 | -4.21% (inactive)
2 | O=C(Nc1nc(-c2ccccc2)cs1)c1ccncc1NS(=O)(=O)c1ccc2ccccc2c1 | -3.41% (inactive)
3 | Cc1ccc(S(=O)(=O)Nc2ncccc2C(=O)Nc2nc(-c3ccccc3)cs2)cc1 | -6.72% (inactive)
4 | O=C(Nc1nc(-c2ccccc2)cs1)c1ccncc1NS(=O)(=O)c1ccc2c(c1)CCC2 | -2.46% (inactive)
5 | Cc1ccc(-c2cc(C(=O)Nc3ccc(C(N)=O)cc3)c3ccccc3n2)cc1C | -21.4% (inactive)
6 | Cc1ccc(S(=O)(=O)Nc2cnccc2C(=O)Nc2nc(-c3ccccc3F)cs2)cc1 | -7.22% (inactive)
7 | COc1ccc(-c2csc(NC(=O)c3ccncc3NS(=O)(=O)c3ccc(C)cc3)n2)cc1 | -2.79% (inactive)
8 | Cc1ccc(-c2cc(C(=O)Nc3ccc([N+](=O)[O-])cc3)c3ccccc3n2)cc1C | -25.3% (inactive)
9 | O=C(Nc1nc(-c2ccccc2)cs1)c1ccncc1NS(=O)(=O)c1ccc(-c2ccccc2)cc1 | -29.6% (inactive)
10 | Cc1ccc(S(=O)(=O)Nc2cnccc2C(=O)Nc2cccc3ccccc23)cc1 | -11.6% (inactive)
11 | Cc1ccc(S(=O)(=O)Nc2cnccc2C(=O)Nc2nc(-c3ccc(C)c(C)c3)cs2)cc1 | -3.65% (inactive)

Test: qHTS for Inhibitors of Ubiquitin-specific Protease USP2a Using CHOP2 as the Reporter: Cytotox Assay (AID 652170); further: nearly all actives have a fitted effect of over 70% in size; further: potency means the concentration at half of the fitted maximal effect;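 on activity change, negative = cytotoxicity: HCT116 human colon cancer cells at 600 per well; plate controls were DMSO-treated cells for no effect and wells without cells for full effect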
Conditions: HCT116 viability, CellTiter-Glo luminescence, 72 h; series mostly up to 46.1 µM; activity change, negative = cytotoxicity: at the top concentration
How it was run: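 Cytotoxicity read as ATP luminescence (CellTiter-Glo) after 72 hr compound treatment at 37 deg C. Cells: HCT116, 600/well in DMEM plus 10% FBS. Normalization between DMSO-treated cells and cell-free wells.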

Row | Compound | activity change, negative = cytotoxicity | Potency
12 | O=C(Nc1ccc(C(=O)Nc2nccs2)cc1)c1ccc2ccccc2c1 | 8.89% (inactive) | –
13 | Cc1ccc(-c2cc(C(=O)NCc3ccc(S(N)(=O)=O)cc3)c3ccccc3n2)cc1C | 16.4% (inactive) | –
14 | Cc1ccc(-c2cc(C(=O)Nc3ccc(S(=O)(=O)Nc4ccccn4)cc3)c3ccccc3n2)cc1C | 3.37% (inactive) | –
15 | Cc1ccc(-c2cc(C(=O)Nc3ccc(Cl)cc3)c3ccccc3n2)cc1C | 4.83% (inactive) | –
16 | Cc1ccc(-c2cc(C(=O)Nc3ccc(S(=O)(=O)Nc4cccnc4)cc3)c3ccccc3n2)cc1C | -11.2% (inactive) | –
17 | O=C(Nc1ccc(S(=O)(=O)Nc2nccs2)cc1)c1ccc2ccccc2c1 | -6.21% (inactive) | –
18 | Cc1ccc(S(=O)(=O)Nc2ccccc2C(=O)Nc2cnc(-c3ccccc3)cn2)cc1 | – | 16.6 µM (active)
19 | CNS(=O)(=O)c1ccc(NC(=O)c2cc(-c3ccc(C)c(C)c3)nc3ccccc23)cc1 | -20.5% (inactive) | –
20 | Cc1ccc(NC(=O)c2cc(-c3ccc(C)c(C)c3)nc3ccccc23)cc1 | 17.4% (inactive) | –
21 | Cc1ccc(-c2cc(C(=O)Nc3cccnc3)c3ccccc3n2)cc1C | -3.45% (inactive) | –
22 | CCCCC1CCC(C(=O)Nc2ccc(S(=O)(=O)Nc3cc(C)on3)cc2)CC1 (configuration not stated) | -5.01% (inactive) | –
23 | Cc1ccc(S(=O)(=O)Nc2ccc(OC(F)(F)F)cc2C(=O)Nc2nc(-c3ccccc3)cs2)cc1 | – | 5.9 µM (active)
24 | Cc1ccc(-c2cc(C(=O)Nc3ccc4ccccc4c3)c3ccccc3n2)cc1C | -6.45% (inactive) | –
25 | Cc1ccc(-c2cc(C(=O)Nc3ccc4[nH]ccc4c3)c3ccccc3n2)cc1C | 20.5% (inactive) | –
26 | Cc1ccc(-c2cc(C(=O)Nc3cccc(S(=O)(=O)Nc4nccs4)c3)c3ccccc3n2)cc1C | 12.2% (inactive) | –
27 | COC(=O)C1=CC[C@H](c2ccc(C)cc2)N(S(=O)(=O)c2ccc(C)cc2)[C@@H]1c1ccc(C(C)(C)C)cc1 | -18.4% (inactive) | –
28 | Cc1ccc(S(=O)(=O)Nc2ccccc2C(=O)Nc2ncc(-c3ccccc3)o2)cc1 | – | 4.69 µM (active)
29 | Cc1ccc(-c2cc(C(=O)Nc3ccc(S(=O)(=O)N(C)Cc4nccs4)cc3)c3ccccc3n2)cc1C | 44.9% (inactive) | –
30 | Cc1ccc(-c2cc(C(=O)Nc3ccc(S(=O)(=O)Nc4ccncc4)cc3)c3ccccc3n2)cc1C | -2.19% (inactive) | –
31 | Cc1ccc(S(=O)(=O)Nc2ccc(Cl)c(C(=O)Nc3nc(-c4ccccc4)cs3)c2)cc1 | -29.9% (inactive) | –
32 | Cc1ccc(-c2cc(C(=O)Nc3ccncc3)c3ccccc3n2)cc1C | – | 18.7 µM (active)
33 | O=C(C[C@H]1CC[C@@H](C(=O)Nc2ccc(S(=O)(=O)Nc3nccs3)cc2)C1)c1ccccc1 | 4.44% (inactive) | –
34 | CCCCC1CCC(C(=O)Nc2ccc(S(=O)(=O)Nc3nccs3)cc2)CC1 (configuration not stated) | -15.1% (inactive) | –
35 | Cc1ccc(-c2cc(C(=O)Nc3ccc(S(C)(=O)=O)cc3)c3ccccc3n2)cc1C | 13.4% (inactive) | –
36 | Cc1ccc(S(=O)(=O)Nc2ccccc2Nc2nc(-c3ccccc3)cs2)cc1 | 14.1% (inactive) | –
37 | O=S(=O)(Nc1nccs1)c1ccc(Nc2nc(-c3ccc(-c4ccccc4)cc3)cs2)cc1 | 3.05% (inactive) | –
